Some test systems named below: NCI-H23 lung; NCI-H322M lung; HOP-62 NSCLC; HOP-92 NSCLC; NCI-H522 lung; A549/ATCC NSCLC; 786-0 renal; COLO 205 colon; DU-145 prostate; K-562 leukemia; MALME-3M melanoma; MDA-MB-231 breast; RXF 393 renal; SF-268 CNS; SF-295 CNS; SF-539 CNS; UACC-257 melanoma; M14 melanoma; NCI-H460 lung.
What all share (assay): NCI-60 one-dose screen, 48 h (100 = growth as untreated, 0 = no growth, -100 = all killed)
Common to all, as to settings: 10 µM

This is part of a sample that, as a whole, favours compounds with a hit. Of some 83,000 tested, about 20% had one in any assay.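 Results are percent growth after 48 hours of single-concentration exposure. 100 means growth as in untreated cells, lower positive values show inhibition; negative values down to -100 show cell death.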 Values without a mark were called inactive. The source made the active and inactive calls. The calls were made as follows: active = growth percent below 10; inactive = the rest.

With `OCC(O)C(O)C(O)C(O)/C=N/O` (stereo unspecified), the growth is 101% in the assay on NCI-H23 lung; 103% in the assay on NCI-H322M lung; 83.5% with HOP-62 NSCLC; 74.8% in the assay with HOP-92 NSCLC; 94.9% in the assay on NCI-H522 lung; 60.9% in the assay on A549/ATCC NSCLC. The growth in the assay with 786-0 renal is 96.8%; in the assay on COLO 205 colon, 112%; in the assay on DU-145 prostate, 108%; with K-562 leukemia it was 111%; in the assay on MALME-3M melanoma it was 110%; in the assay with MDA-MB-231 breast, 97.5%. Moreover, the growth in the assay on RXF 393 renal is 98.9%; in the assay on SF-268 CNS it was 98%; in the assay with SF-295 CNS, 105%; with SF-539 CNS, 106%; with UACC-257 melanoma, 62.3%; in the assay with M14 melanoma it was 94.7%.

On to `CC1CCCCN1C(=S)Nc1ccc(S(=O)(=O)N2CCCCC2)cc1` (stereo unspecified), for which the growth with NCI-H23 lung was 104%; with NCI-H322M lung, 118%; in the assay on NCI-H460 lung, 97.1%; with HOP-92 NSCLC, 63.1%; with NCI-H522 lung, 73%; in the assay on A549/ATCC NSCLC it was 101%. Besides, the growth with 786-0 renal was 92.6%; in the assay with DU-145 prostate, 106%; in the assay with K-562 leukemia it was 84.6%; with MALME-3M melanoma it was 130%; with MDA-MB-231 breast, 119%; with RXF 393 renal it was 109%. For the same compound, the growth in the assay with SF-268 CNS was 97.2%; in the assay with SF-295 CNS, 79.2%; with SF-539 CNS, 96.9%; with UACC-257 melanoma it was 105%; in the assay on M14 melanoma, 89.2%.

As to `NCCCN`, the growth in the assay on NCI-H23 lung is 112%; in the assay with NCI-H322M lung, 108%; in the assay with HOP-62 NSCLC, 99.4%; in the assay with NCI-H460 lung, 108%; in the assay on NCI-H522 lung, 105%; in the assay with A549/ATCC NSCLC, 105%. For the same compound, the growth in the assay with 786-0 renal is 104%; in the assay on COLO 205 colon it was 122%; with DU-145 prostate, 107%; in the assay with K-562 leukemia it was 103%; in the assay with MALME-3M melanoma it was 95.5%; in the assay with MDA-MB-231 breast, 106%. Further, the growth in the assay on RXF 393 renal was 115%; in the assay with SF-268 CNS it was 103%; in the assay with SF-539 CNS, 102%; with M14 melanoma it was 112%.

Regarding `O=C(O)COCC(=O)O`, the growth is 105% with NCI-H23 lung; 97.6% with NCI-H322M lung; 103% with HOP-62 NSCLC; 107% in the assay on NCI-H460 lung; 72.4% in the assay on HOP-92 NSCLC; 94.3% in the assay with NCI-H522 lung. Also, the growth in the assay on A549/ATCC NSCLC was 91.6%; with 786-0 renal, 110%; in the assay on COLO 205 colon, 108%; in the assay with DU-145 prostate, 103%; with K-562 leukemia it was 116%; in the assay on MALME-3M melanoma, 83.6%. Also, the growth in the assay with MDA-MB-231 breast is 106%; in the assay with RXF 393 renal, 102%; in the assay on SF-268 CNS, 92.6%; in the assay with SF-295 CNS, 89.7%; with SF-539 CNS, 104%; in the assay with UACC-257 melanoma it was 87.9%. The growth with M14 melanoma is 111%.

As for `S=C1CCCCCN1`, the growth is 105% in the assay with NCI-H23 lung; 99.5% in the assay on NCI-H322M lung; 92.9% in the assay on HOP-62 NSCLC; 103% in the assay on HOP-92 NSCLC; 105% with NCI-H522 lung; 101% with A549/ATCC NSCLC. Besides, the growth is 107% in the assay with 786-0 renal; 111% in the assay on COLO 205 colon; 110% in the assay with DU-145 prostate; 107% in the assay with K-562 leukemia; 107% in the assay with MALME-3M melanoma; 111% in the assay with MDA-MB-231 breast. Moreover, the growth is 123% in the assay on RXF 393 renal; 99.6% with SF-268 CNS; 102% with SF-295 CNS; 96.8% in the assay on SF-539 CNS; 97.8% with UACC-257 melanoma; 105% in the assay with M14 melanoma.

Take `O=[N+]([O-])c1ccc(N=Nc2ccc(O)c3ccccc23)cc1`: the growth with NCI-H23 lung is 6.51% (active); with NCI-H322M lung, 79.3%; with HOP-62 NSCLC, 75.2%; with HOP-92 NSCLC it was 10.8%; with NCI-H522 lung it was -14.2% (active); in the assay with A549/ATCC NSCLC, 71.1%. Also, the growth in the assay on DU-145 prostate is 66.9%; with K-562 leukemia it was 22.1%; in the assay on MALME-3M melanoma, 57.8%; with MDA-MB-231 breast it was 36.8%; in the assay on RXF 393 renal, 60.1%; with SF-268 CNS it was 45.9%. The growth was 75.4% in the assay with SF-539 CNS and 17% in the assay on UACC-257 melanoma.

For the compound `CC1CC(O)C2C3(C)CCCC2(COC3=O)C12CCC1(CCOC1=O)O2` (stereo unspecified), the growth in the assay on NCI-H23 lung was 109%; in the assay on NCI-H322M lung, 117%; in the assay with HOP-62 NSCLC, 111%; in the assay on NCI-H460 lung, 95.4%; in the assay with HOP-92 NSCLC it was 81.8%; in the assay with NCI-H522 lung, 107%. The growth is 110% with A549/ATCC NSCLC; 99.1% in the assay with 786-0 renal; 118% in the assay with COLO 205 colon; 105% in the assay on DU-145 prostate; 127% in the assay on K-562 leukemia; 116% with MALME-3M melanoma. The growth in the assay on MDA-MB-231 breast was 126%; in the assay with RXF 393 renal, 114%; with SF-268 CNS, 107%; in the assay on SF-295 CNS it was 131%; with SF-539 CNS it was 101%; in the assay on UACC-257 melanoma it was 114%. Besides, the growth with M14 melanoma is 96.8%.

As to `CCNc1nc2c(cnn2C)c(=O)[nH]1`, the growth in the assay with NCI-H23 lung is 99.7%; in the assay with NCI-H322M lung it was 95.5%; in the assay with HOP-62 NSCLC it was 101%; in the assay with NCI-H460 lung it was 108%; with HOP-92 NSCLC, 99.8%; in the assay with NCI-H522 lung it was 98.4%. The growth with A549/ATCC NSCLC was 109%; in the assay with 786-0 renal it was 101%; in the assay with COLO 205 colon it was 96.5%; in the assay with DU-145 prostate it was 113%; in the assay on K-562 leukemia, 98.2%; in the assay on MDA-MB-231 breast, 110%. In addition, the growth in the assay on RXF 393 renal is 94.6%; with SF-268 CNS it was 104%; in the assay on SF-295 CNS, 103%; in the assay with SF-539 CNS, 104%; in the assay on UACC-257 melanoma it was 115%; in the assay with M14 melanoma, 99.3%.

`COc1ccc(-c2cc3c(nn2)-c2ccccc2C3=O)cc1`: the growth in the assay with NCI-H23 lung was 68.5%; in the assay on NCI-H322M lung, 65.6%; in the assay with HOP-62 NSCLC, -14.4% (active); with NCI-H460 lung it was 15.1%; with NCI-H522 lung, 26.4%; in the assay with A549/ATCC NSCLC, 2.29% (active). For the same compound, the growth in the assay on 786-0 renal is 25.8%; in the assay with DU-145 prostate, 21.2%; with K-562 leukemia, 21.9%; with MALME-3M melanoma, -21.1% (active); with MDA-MB-231 breast it was 59.5%; in the assay on RXF 393 renal, 71.8%. Further, the growth is 39.1% in the assay with SF-268 CNS; -40.7% (active) in the assay on SF-295 CNS; 82.1% in the assay on SF-539 CNS; 69.6% with UACC-257 melanoma; 42.9% in the assay with M14 melanoma.

(Values after PubChem BioAssay (NCI).)
